Rab9 promoter act: Rab9 promoter activation; Huh7 Rab9 promoter-luciferase reporter, luminescence, 24 h; Potency, µM (top dose mostly 9.22 µM), without a hit: at the top dose activation, negative = inhibition, hits mostly activators; actives 2.8% (n = 320,000); note: % of control where 0% means no effect; nearly all actives have a fitted effect of over 60% in size
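Measured in stably transfected Huh7 cells bearing a Rab9 promoter–luciferase construct: 24 h compound treatment at 37 °C, followed by luminescence detection.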
NPC1 promoter act: NPC1 promoter activation. actives 2.4% (n = 320,000). Potency, µM (series often up to 9.22 µM), for inactives: at the top dose activation, hits mostly activators. Huh7 NPC1 promoter luciferase reporter, 24 h; note: % of control where 0% means no effect; nearly all actives have a fitted effect of over 60% in size
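Cells: Huh7 expressing luciferase under the NPC1 promoter, 1500/well. Seeded 2 h, compound added, incubated 24 h at 37 °C. Luciferase reagent, 10 min ambient, then luminescence.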
ELG1 genotoxic: inducers of genotoxicity in HEK293T ELG1-luciferase cells | actives 1.3% (n = 330,000) | Potency, µM (titrated, usually from 46 µM), for the others: top-dose activity change, positive = activation, usual class: activators | HEK293T ELG1-luciferase reporter, luminescence, 16 h; note: % of control where 0% means no effect; nearly all actives have a fitted effect of over 60% in size
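Quantitative HTS format in 1536-well plates. HEK293T ELG1-luciferase reporter cells receive test compound and are incubated 16 hr at 37 °C, 5% CO2; ONE-Glo added, 30 min room temperature, then luminescence read.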
SMN2 splice up: SMN2 splice variant enhancement; actives 2.8% (n = 210,000); HEK293 SMN2-luciferase splicing reporter, luminescence, 30-36 h; AID 1458; Potency, µM (doses to about 46.1 µM), for inactives: top-dose activity change, positive = activation, usual class: activators; note: % of control where 0% means no effect; nearly all actives have a fitted effect of over 55% in size
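HEK293 cells carry an SMN2 minigene-luciferase reporter in which exon 7 inclusion puts luciferase in frame. Cells were seeded at 2000 cells/well, attached for 10-12 hours, then exposed to compounds for 30-36 hours at 37C before ONE-Glo luminescence.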
FLuc counter: counter-screen for miR-21 project: firefly luciferase inhibitors or activators. purified FLuc, Km substrates, luminescence inhibition. Potency, µM (doses to about 57.5 µM), without a hit: at the top dose activity change, negative = inhibition, actives largely listed as inhibitors. actives 6.9% (n = 360,000). AID 588342;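 note: plate controls were vehicle for no effect and reference inhibitor for full effect; nearly all actives have a fitted effect of over 55% in size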
Target sequence (P08659 whole entry, looked up): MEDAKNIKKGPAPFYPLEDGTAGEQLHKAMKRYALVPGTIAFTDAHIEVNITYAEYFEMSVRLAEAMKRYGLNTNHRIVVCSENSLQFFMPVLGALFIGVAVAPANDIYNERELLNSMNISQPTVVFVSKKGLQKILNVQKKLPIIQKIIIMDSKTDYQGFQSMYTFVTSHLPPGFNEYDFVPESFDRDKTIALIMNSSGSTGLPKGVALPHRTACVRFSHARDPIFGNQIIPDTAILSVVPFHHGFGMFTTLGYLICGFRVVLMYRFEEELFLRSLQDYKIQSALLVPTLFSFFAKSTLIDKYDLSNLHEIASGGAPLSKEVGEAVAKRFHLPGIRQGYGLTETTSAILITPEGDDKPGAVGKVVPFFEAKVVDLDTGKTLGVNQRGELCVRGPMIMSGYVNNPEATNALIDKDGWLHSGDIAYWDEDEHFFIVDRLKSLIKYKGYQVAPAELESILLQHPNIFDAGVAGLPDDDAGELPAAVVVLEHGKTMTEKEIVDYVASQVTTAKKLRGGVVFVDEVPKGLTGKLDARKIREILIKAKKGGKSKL
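Purified P. pyralis luciferase, 10 nM final, with Km-level 10 uM D-luciferin and 10 uM ATP in 50 mM Tris acetate pH 7.5, 10 mM Mg acetate, 0.01% Tween-20, 0.05% BSA; 6-point qHTS titration about 60 µM downward; luminescence read.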
Starred values were filed as active, the others as inactive; ? = inconclusive; . = not tested or not shown; [ ] = dose if it differs, or a comment. The list is not random: actives were taken first. Their share in the collection is about 7.4%. Calls come from the whole dose curve; as a rule, active = well fitted curve in the direction sought with a large enough effect; inconclusive = small, poorly fitted or top-dose-only effect, or another doubt; inactive = no such curve, though single readings can be large; an effect the other way counts as inactive or inconclusive. Potency is the fitted concentration of half-maximal effect.

SMILES	Rab9 promoter act	NPC1 promoter act	ELG1 genotoxic	SMN2 splice up	FLuc counter
CCN(CC)c1ccc(/C=N/NC(=O)CNC(=O)/C=C/c2ccco2)cc1	-1%	-1%	2%	.	24µM*
Cc1ccc(N=Nc2[nH]c3ccccc3c2O)cc1	19%	5%	?	13µM*	?
O=C(Nc1nnc(-c2cccs2)o1)c1cc(-c2ccccc2)nc2ccccc12	-2%	-3%	-8%	-92%	19µM*
COc1ccccc1/C=C/C=C1\Oc2c(ccc(O)c2CN(C)C)C1=O	2%	2%	2%	.	3µM*
CCC(=O)c1ccc2ncccc2c1	2%	-3%	7%	24%	?
COc1ccc(C(C)=O)cc1CN1C(=O)NC(c2ccccc2)(c2ccccc2)C1=O	-3%	-2%	-11%	.	4%
O=C1NC(=Nc2ccccc2Cl)S/C1=C\c1cc([N+](=O)[O-])ccc1O	0%	9%	0%	.	?
COc1ccc(/C=N/Nc2ncc(Br)cn2)c(OC)c1	?	9%	7.3µM*	22µM*	2.7µM*
COc1ccc(CSc2nnnn2-c2ccccc2)cc1	-4%	-2%	2%	-4%	-1%
OCCNc1c2ccccc2nc2ccccc12	-37%	-29%	-7%	.	0%
O=C(O)c1ccc(N=Nc2c(O)[nH]c3cc(Cl)ccc23)cc1	0.1µM*	0.32µM*	9.2µM*	.	0.85µM*
Cc1ccc(Nc2c(-c3ccccc3)nc3cnccn23)cc1	-7%	0%	2%	7%	-3%
COc1cc(Cl)ccc1OCc1cc(C(=O)N[C@H]2CCCCNC2=O)no1	?	?	14%	.	3.4µM*
CN(C)CCCN=C(N)N	.	.	.	1%[9.22 µM]	.
O=C(Oc1cccc(Nc2ncnc3ccccc23)c1)c1ccccc1Cl	-8%	-6%	?	-42%	17µM*
Cc1cccc(/C=N\NC(=O)c2csnn2)c1	28%	?	?	17%	8.5µM*
CCC(C)Oc1ccc(C(=O)Nc2ccc(CN3CCOCC3)cc2)cc1 (stereo not drawn)	-10%	-5%	-2%	.	15µM*
O=C(Nc1nccs1)c1ccc(Br)cc1	2.2µM*	2.5µM*	?	.	9.5µM*
CC(=O)Nc1ccc(N=Nc2c(C)[nH]n(C(N)=S)c2=O)cc1	?	29%	?	43%	15µM*
Cc1ccc(C(=O)Nc2nnc(S(=O)(=O)N(C)Cc3ccc(F)cc3)s2)cc1	.	.	.	.	-18%
COc1ccc(NC(=O)N/C=C/c2ccccc2)cc1	3.5µM*	2µM*	?	16µM*	?
Cc1noc(C)c1NC(=O)Nc1cccc2c1O[C@H](CN(C)C(=O)NC1CCCCC1)[C@@H](C)CN([C@H](C)CO)C2=O	.	.	2%	.	.
COc1ccc(OC(C)c2nc3ccccc3[nH]2)cc1 (stereo not drawn)	.	.	.	.	-2%
O=C(CCl)N1CCN(S(=O)(=O)Cc2ccccc2)CC1	-38%	-15%	-3%	.	0%
CCN(C(=O)c1cn(CC)c(=O)c2cc(OC)c(OC)cc12)c1ccccc1F	.	.	.	2%	0%
SMILES	Rab9 promoter act	NPC1 promoter act	ELG1 genotoxic	SMN2 splice up	FLuc counter
COc1ccc(C2c3[nH]c4ccc(OC)cc4c3CCN2C(=O)Nc2ccccc2)cc1 (stereo not drawn)	.	.	.	.	0%
O=C(NCc1ccccn1)c1nn(-c2ccccc2F)nc1CO	.	.	.	-51%	-7%
COc1cc(C(=O)Nc2ccc(S(=O)(=O)N(C)c3ccccc3)cc2)cc(OC)c1OC	10%	-6%	11%	?	-1%
NC(=O)c1ccc(N=Nc2c(O)c3ccccc3[nH]c2=O)cc1	8%	8%	1%	.	?
Cc1ccc(NC(=O)CSc2nnc(NC(=O)C3CC3)s2)cc1	4%	1%	?	.	0%
Cc1ccc(NC(=O)c2cc(-c3cccs3)on2)cc1	-1%	-2%	11µM*	27%	2.4µM*
O=C(/C=C/c1ccccc1)c1c[nH]c2ccccc12	0.35µM*	0.63µM*	?	.	0.19µM*
COc1cc(O)c2c(=O)cc(-c3ccc(OC)c(-c4c(O)cc(O)c5c(=O)cc(-c6ccc(O)cc6)oc45)c3)oc2c1	.	.	.	5%	.
O=C(O)C1=C[C@@H](C2CCCCC2)C[C@@H](OCCCCO)O1	1%	1%	1%	.	-1%
CN1CCN(NC(=O)c2cccc(F)c2)CC1	1%	2%	1%	-9%	3%
C(=N/n1c2ccccc2c2ccccc21)/c1ccco1	-2%	-5%	-9%	?	0%
CCOC(=O)COn1c(=O)c(-c2cc3ccccc3o2)[n+]([O-])c2ccccc21	2.2µM*	?	?	14µM*	2.4µM*
CC(=O)c1cccc(NC(=O)c2csc3c2CCCCC3)c1	21%	16%	1%	20%	13µM*
O=C(Cc1ccccc1[N+](=O)[O-])NCCCc1ccccc1	18%	13%	7%	.	-2%
COc1ccccc1-n1cnc2cc(NCc3ccco3)ccc21	5%	-3%	?	7%	19µM*
CCCC(=O)Nc1c(-c2cccc(C)c2)c(=O)c2ccccc2n1C	0%	2%	0%	.	1%
Cc1c(C(=O)OCCN2CCCCC2)oc2ccccc12	5%	0%	2%	1%	19µM*
Cc1ccc(N2CCN(C(=O)c3c(C)oc4ncn(CC(C)C)c(=O)c34)CC2)c(C)c1	.	.	.	.	-3%
O=C(CN1C(=O)NC2(CCCCC2)C1=O)Nc1nc2c(F)cc(F)cc2s1	3%	2%	1%	.	-12%
CCc1cc(C(=O)O)c(NC(=O)/C=C/c2ccc(OC)cc2)s1	2.8µM*	2.5µM*	?	.	12µM*
O=C(N=C1SC2CS(=O)(=O)CC2N1c1cccc(Cl)c1Cl)C1CCCO1 (stereo not drawn)	1%	-13%	0%	.	1%
O=C(Nc1ccccn1)c1cccc(S(=O)(=O)N2CCOCC2)c1	-4%	0%	-4%	-2%	6%
Clc1ccc(-c2nc(Cc3ccccc3Cl)no2)cc1	23%	14%	11%	0%	15µM*
c1cn2c(Nc3ccc4c(c3)OCCO4)c(-c3ccc(N4CCOCC4)cc3)nc2cn1	21%	26%	?	.	2.7µM*
Cc1cnc(CNc2ncncc2-c2ccccc2C(F)(F)F)cn1	.	.	.	-12%	.
Clc1ccc(-c2csc(N3CCOCC3)n2)cc1	3.2µM*	?	?	18µM*	11µM*
O=c1c2c3c(sc2nc2sc(CN4CCOCC4)cn12)CCCC3	?	4.5µM*	?	?	-5%

From PubChem BioAssay
